Screens from PubChem.
Only a selection was taken, and hits are over-represented in it overall.
Cruzain Triton: qHTS Assay for Promiscuous and Specific Inhibitors of Cruzain (with detergent). Cruzipain (Trypanosoma cruzi), P25779. purified cruzain, Z-FR-AMC fluorescence, 0.01% Triton. Potency, µM, for the others: max response, negative = inhibition, most hits filed as inhibitors. 200,000 compounds, 0.43% hits;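 note: plate controls were neutral wells for no effect and buffer without enzyme for full effect; nearly all actives have a fitted effect of over 40% in size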
Target sequence (P25779 123-467 limits assumed): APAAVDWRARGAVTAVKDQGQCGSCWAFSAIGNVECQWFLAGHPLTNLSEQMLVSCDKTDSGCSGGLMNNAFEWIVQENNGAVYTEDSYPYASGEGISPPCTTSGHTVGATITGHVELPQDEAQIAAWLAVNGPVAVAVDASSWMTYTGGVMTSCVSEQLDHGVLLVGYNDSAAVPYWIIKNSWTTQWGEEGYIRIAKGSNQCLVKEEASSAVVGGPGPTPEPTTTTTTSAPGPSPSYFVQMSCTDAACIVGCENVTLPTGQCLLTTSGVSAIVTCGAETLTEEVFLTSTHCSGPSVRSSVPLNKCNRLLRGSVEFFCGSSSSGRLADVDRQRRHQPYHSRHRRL
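Purified cruzain (1.5 nM final) was preincubated with compounds for 15 min at room temperature in 100 mM sodium acetate pH 5.5, 5 mM DTT, 0.01% Triton X-100. Reaction started with 2 uM Z-FR-AMC; AMC fluorescence change over 60 s gave activity.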
Cruzain inh noDet: qHTS Assay for Promiscuous and Specific Inhibitors of Cruzain (without detergent); purified cruzain, Z-FR-AMC fluorescence, no detergent; AID 1476, 2009; Potency, µM, for inactives: max response, negative = inhibition, most hits filed as inhibitors; 200,000 compounds, 2.3% hits; Cruzipain (Trypanosoma cruzi), P25779;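 note: plate controls were enzyme without inhibitor for no effect and buffer without enzyme for full effect; nearly all actives have a fitted effect of over 40% in size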
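Purified cruzain at 1.5 nM, pre-incubated 15 min with compound at room temperature in 100 mM sodium acetate pH 5.5, 5 mM DTT, 0.00005% Triton X-100. Reaction started with 2 uM Z-FR-AMC; AMC fluorescence increase over 60 s gives rate.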
NS1 inh: qHTS Assay for Inhibitors of Influenza NS1 Protein Function | Potency, µM (titrated, usually from 46.1 µM), for the others: top-dose activity, positive = more growth | 270,000 compounds, 0.4% hits | AID 2326, 2010; calls by dose curve; note: actives are rising curves; nearly all actives have a fitted effect of over 50% in size
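In this qHTS, NS1 from influenza A is expressed in budding yeast, where it slows growth. Cells are switched from glucose to 2% galactose medium (pH 6.0, -URA), treated with compound, and growth recovery is read at OD600.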
* = called active by the depositor; ? = inconclusive; · = no result given; ! = repeats disagree. Unless noted, calls come from the whole dose curve; as a rule, active = well fitted curve in the direction sought with a large enough effect; inconclusive = small, poorly fitted or top-dose-only effect, or another doubt; inactive = no such curve, though single readings can be large; an effect the other way counts as inactive or inconclusive. Potency is the fitted concentration of half-maximal effect.

SMILES	Cruzain Triton	Cruzain inh noDet	NS1 inh
CCN(C(=O)c1ccccc1)c1ccc([N+](=O)[O-])cc1	-2%	-8%	-2%
O=C(CN1C(=O)/C(=C\c2ccc(F)cc2)Oc2ccccc21)NCc1ccco1	25µM*	25µM*	-6%
COc1ccc(CNC(=O)c2c(Nc3ccccc3C)sc(C(=O)c3ccccc3)c2N)cc1	0%	?	·
COc1ccccc1NC(=O)C1=C(C)Nc2nc(-c3cccs3)nn2C1c1cccnc1 (stereo not given)	0%	16µM*	0%
C[C@H]1/C=C\CC(=O)NCc2cccc(c2)CNC(=O)N[C@H]1c1ccccc1	2%	?	·
COc1ccccc1CNC(=O)CCCn1nc(C)c2sc3ccccc3c2c1=O	-4%	10µM*	·
CCN(CC)c1ccc(/C=N/NC(=O)c2cccc(S(=O)(=O)Nc3ccccc3OC)c2)cc1	·	·	19%
C=CCC(Nc1ccc(OC)cc1)(C(=O)OCC)c1ccccc1 (stereo not given)	2%	4%	·
O=C(NCC(c1ccc2c(c1)OCO2)N1CCN(c2ccccc2)CC1)C(=O)Nc1ccc(F)cc1 (stereo not given)	0%	-17%	·
CC(C)CC(NC(=O)C1CCCN1C(=O)OC(C)(C)C)C(=O)NCC(N)=O (stereo not given)	2%	-5%	-9%
O=C(CSc1nc2c(oc3ccccc32)c(=O)[nH]1)Nc1cccc(Cl)c1	1%	7.9µM*	·
COC(=O)CSc1nc2ccc(NC(=O)CSc3nnnn3Cc3ccccc3)cc2s1	-11%	7%	?
CCOC(=O)c1ccc(NC(=O)CSc2nc(-c3ccc(OC)cc3)cc(C(F)(F)F)c2C#N)cc1	0%	-3%	·
O=C1c2ccccc2C(=O)N1OS(=O)(=O)c1ccc(F)cc1	·	·	9%
Cc1cccc(NC(=O)CSc2nc(-c3ccccc3)cn2-c2ccccc2)c1C	-1%	?	·
O=C(Nc1ccc(Cl)c(Cl)c1)Nc1ccc(N2CCCC2)c(S(=O)(=O)Nc2ccccc2Cl)c1	-1%	?	-6%
COc1ccc(-n2nc3c(c2NC(=O)c2cc4ccccc4o2)CS(=O)(=O)C3)cc1	·	·	-8%
Cc1ccc(NC(=O)c2nc(S(C)(=O)=O)ncc2N(Cc2ccco2)Cc2ccccc2F)c(C)c1	-3%	1%	·
COc1ccc(-c2csc(-n3cccn3)n2)cc1	·	·	-10%
O=S(=O)(c1ccc(Cl)cc1)c1nc(-c2cccc(Br)c2)oc1NCc1ccccc1	-11%	13µM*	·
COc1ccc(CCNC(=O)CCS(=O)(=O)c2cc3c(cc2Cl)NC(=O)CO3)cc1OC	-3%	9%	·
Cc1ccc(N(Cc2ccccc2)Cc2ccccc2)cc1	-4%	-9%	-14%
NC(=O)CCCCC(N)=O	2%	3%	·
Cn1c(=O)c2cc(S(=O)(=O)NC(Cc3ccccc3)C(=O)NCc3ccco3)ccc2n(C)c1=O (stereo not given)	20µM*	16µM*	-40%
Cc1nc(NC2CCCCC2)c2nc(-c3ccccc3)n(CC3CCN(C)CC3)c2n1	-3%	-2%	·
SMILES	Cruzain Triton	Cruzain inh noDet	NS1 inh
CCOCCCn1c(SCC(=O)NCc2ccco2)nc2c(sc3ccccc32)c1=O	-3%	-4%	15%
O=C(CS(=O)(=O)c1nc(-c2ccc(Cl)cc2)cn1-c1ccccc1)Nc1ccc(F)cc1F	-22%	25µM*	·
Cc1cc([C@](C)(N)C(=O)O)ccc1P(=O)(O)O	5%	4%	·
COc1ccc(CCNC(=O)c2ccc3c(c2)c(C)c(C)n3Cc2ccc(F)cc2)c(OC)c1OC	-1%	-29%	·
CC(NC(=O)c1ccccc1NC(=O)c1ccncc1)c1ccccc1 (stereo not given)	·	·	-2%
COc1ccc(/C=N/Nc2nnc(-c3ncc[nH]3)c3ccccc23)cc1	-6%	2%	3%
COc1cc(-c2ccno2)ccc1S(=O)(=O)N1CCN(c2cccc(Cl)c2)CC1	-2%	?	·
Cc1cc(NC(=O)CSc2ncnc3sc4c(c23)CCC(C)C4)no1 (stereo not given)	5%	5µM*	0%
CC(C)(C)c1ccc(CN(Cc2ccco2)c2cnc(S(C)(=O)=O)nc2C(=O)Nc2ccc(F)cc2)cc1	-4%	7.9µM*	·
O=C(CSc1nc2ccc(NC(=O)CSc3nnnn3Cc3ccccc3)cc2s1)Nc1ccccc1	-1%	10µM*	11%
N#Cc1c(NC(=O)CSc2nc3c(c(C(F)(F)F)n2)CCc2ccccc2-3)sc2c1CCCC2	-3%	7.9µM*	9%
CN(C)c1ccc(C(CNC(=O)c2ccccc2F)c2c[nH]c3ccccc23)cc1 (stereo not given)	-13%	?	16%
O=C(N/N=C/c1cn(-c2ccccc2)nc1-c1cccs1)c1ccc(Cl)cc1	-9%	13µM*	22%
S=C(Nc1ccccc1)Nc1ccc(OCc2ccccc2)cc1	5%	13µM*	1%
Cc1ccc(S(=O)(=O)N2CCOCC2)cc1C(=O)Nc1ccccc1C(=O)O	0%	3%	·
CN(C)c1ncc2nc(-c3cc(F)cc(F)c3)c(=O)n(C[C@H]3CCCO3)c2n1	2%	10%	·
O=C(NCc1cccc(Cl)c1)NCc1noc2ccccc12	0%	-3%	·
O=c1cc(CN2CCN(c3ccccc3)CC2)c2cc(O)c(-c3ccccc3)cc2o1	-2%	10µM*	-5%
Cc1cc(Cl)ccc1NC(=O)CN1C(=O)COc2ccc(S(=O)(=O)N3CCC(C)CC3)cc21	-1%	5%	·
CCN1CCSc2ccc(C(=O)NCc3cccc(F)c3)cc21	1%	7%	-7%
CCCCN(CC)CCNS(=O)(=O)c1cccc2cccnc12	·	·	-1%
Cc1ccc(CN(Cc2ccco2)C(=O)c2oc3c(C)c(C)ccc3c2C)cc1	-11%	25µM*	·
COCCNc1nc(-c2ccccc2Cl)nc2ccccc12	-2%	7%	·
COc1ccc(N/C(N)=N/c2nc(CSc3ccc(Cl)cc3)cc(=O)[nH]2)cc1	-5%	-18%	11%
Cc1[nH]c2ccccc2c1CCNC(=O)c1ccc2c(c1[N+](=O)[O-])C(=O)c1ccccc1C2=O	2%	10µM*	13%
SMILES	Cruzain Triton	Cruzain inh noDet	NS1 inh
CCOc1ccc(NC(=O)CSc2nc3ccsc3c(=O)n2C(C)CC)cc1 (stereo not given)	0%	6%	·
CCc1ccc(NC(=O)CCn2cnc3ccccc3c2=O)cc1	-3%	-1%	·
O=C(CCS(=O)(=O)c1cccs1)Nc1ccc(C(=O)Nc2ccccc2F)cc1	1%	-16%	·
COc1ccc(/C=C2/SC(=S)N(n3c(C)ccc3C)C2=O)cc1	-5%	25µM*	10%
COc1ccc(-c2nnc(-c3cc4ccccc4oc3=O)o2)cc1	-1%	16µM*	22%
O=C(CSc1nnc2ccccn12)Nc1cccc(S(=O)(=O)N2CCOCC2)c1	2%	-1%	7%
O=CNc1ncn[nH]1	-2%	-5%	-1%
Cc1ccc(S(=O)(=O)Nc2ccc3c(c2)CCC3)cc1	-13%	-6%	-36%
